By inhibition is commonly meant the relative decrease from the control value, in per cent.

Values joined by “and” are separate entries in the source; they are usually repeats but may differ in a detail not shown here. Equal values may be shown once. The whole screen tested about 220,000 compounds, of which about 2,000 (0.91%) were called active. Inconclusive results (about 2%) are left out. Rule as the data show it: inconclusive = inhibition above about 80% without an active follow-up result; inactive = below that; test concentration not stated here. Only a sample is shown. Entries with a potency or affinity are not part of this list.

The results in this text go back to PubChem BioAssay AID1626 (SRMLSC, 2009).

The nature of the assay: M. tuberculosis H37Rv growth inhibitors, H37Rv strain (AID 1626).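 Also: bacteria incubated seven days before Alamar blue readout; 0% = bacteria only wells and 100% = bacteria with antibiotic wells.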 The following applies: active compounds read high, concentration not given here.
Regarding `O=C(NC(=S)NCCN1CCOCC1)c1ccccc1`, the inhibition was -16.1% (inactive).
As for `CCOC(=O)C1CCCN(C(=O)c2ccc([N+](=O)[O-])c(C)c2)C1` (stereo not drawn), the figure is -2.07% (inactive).
As for `CCOC(=O)C1CCCN(c2cc(NCCCO)c([N+](=O)[O-])c3nonc23)C1` (stereo not drawn), the figure is 1.76% (inactive); as for `Cc1n[nH]c(=O)n1-c1ccc(OCc2ccccc2)cc1`, -0.14% (inactive).
As for `Cc1cc(-c2nnc(SCC(=O)c3ccc(F)cc3)o2)no1`, the figure is 3.52% (inactive); as for `c1ccc2c(N3CCOCC3)nc(-c3ccncc3)nc2c1`, -3.11% (inactive).
Consider `CN1CCN(c2nc(-c3ccccn3)nc3ccccc23)CC1`, for which the inhibition was 10.9% (inactive).
To `Fc1ccccc1-c1nc(N2CCCCC2)c2ccccc2n1` belongs 7.2% (inactive); to `CCN1CCN(c2nc(-c3ccccn3)nc3ccccc23)CC1`, -2.25% (inactive).
As for `c1cncc(-c2nc(N3CCOCC3)c3ccccc3n2)c1`, the figure is -2.03% (inactive); as for `c1ccc2c(N3CCCCCC3)nc(-c3ccncc3)nc2c1`, 37% (inactive); as for `CCn1cc(C(=O)N2CCN(c3ccc([N+](=O)[O-])cc3)CC2)c(=O)c2ccc(C)nc21`, 6.57% (inactive).
To `O=S(=O)(O)c1nc2ccccc2[nH]1` belongs -0.16% (inactive).
Turning to `Cc1cc(=O)[nH]c(N/N=C/c2cc(C)n(-c3ccccc3)c2C)n1`, the inhibition was -2.65% (inactive).
To `S=C(Nc1ccc(Cl)cc1)NC1CC2CCCC(C1)N2C1CC1` (stereo not drawn) belongs -1.32% (inactive); to `Cc1ccc(-n2c(C(C)n3nc(C)c([N+](=O)[O-])c3C)n[nH]c2=S)cc1` (stereo not drawn), 3.01% (inactive).
To `Cc1ccc(C(=O)CSC2=NC(N)=C(C#N)C3(CCCCC3)C2C(N)=O)cc1` (stereo not drawn) belongs -12.2% (inactive); to `Fc1c(F)c(C(F)(F)F)c(F)c(F)c1N1CCN(c2ccc3nnc(C(F)(F)F)n3n2)CC1`, 8.98% (inactive).
For `FC(F)(F)c1nnc2ccc(N3CCCC3)nn12`, the inhibition is -2.32% (inactive).
As for `COc1ccc(NC(=O)COc2ncnc3ccccc23)cc1S(=O)(=O)N1CCOCC1`, the inhibition is -8.54% (inactive).
As for `CCCc1[nH]n(-c2nc3ccccc3s2)c(=O)c1C=NCCCOC`, the figure is -3.55% (inactive); as for `Cc1cc(Nc2ccccc2)n(-c2ccccc2)n1`, 1.16% (inactive); as for `CNc1cc(C)nc(-n2nc(C)cc2C)n1`, 13% (inactive).
To `CC(=O)Nc1cc(C)nn1-c1nc(C)cc(C)n1` belongs 3.43% (inactive); to `Cc1cc(Nc2ccccc2)n(-c2ccc(Br)cc2)n1`, -7.48% (inactive); to `Cc1ccc(C)c(C(=O)Nc2cc(C)nn2-c2nc(C)cc(C)n2)c1`, 22% (inactive).
To `COc1ccc(Nc2cc(C)nc(N3CCOCC3)n2)cc1` belongs 10.4% (inactive).
In the case of `O=C(c1ccc(Cl)nc1)N1CCN(S(=O)(=O)c2ccc(Cl)cc2)CC1`, the inhibition was 5.1% (inactive).
As for `Cc1ccc(/C=C(/C#N)C(=O)NC(C)c2ccccc2)o1` (stereo not drawn), the figure is 5.5% (inactive).
In the case of `CCCC(c1nnnn1C(C)(C)CC)N1CCN(C2CCCC2)CC1` (stereo not drawn), the inhibition is 3.73% (inactive).
Consider `CC(=O)Nc1ccccc1C(=O)C(=O)Nc1ccc(C(=O)N2CCOCC2)cc1`, for which the inhibition was -0.85% (inactive).
To `Cc1ccc(C2C(C(=O)c3sc(C)nc3C)=C(O)C(=O)N2CCN(C)C)o1` (stereo not drawn) belongs -6.12% (inactive); to `COc1ccc(S(=O)(=O)Nc2ccc(N3CCOCC3)cc2)cc1[N+](=O)[O-]`, -1.81% (inactive); to `COC(CNc1cc(=O)oc2ccccc12)OC`, 3.54% (inactive).
As for `O=C(COC(=O)CC1CC2CCC1C2)Nc1c(F)cccc1F` (stereo not drawn), the figure is -6.22% (inactive); as for `CCN(CC)CCNC(=O)C(=O)Nc1ccc(C(=O)OC)cc1`, 0.58% (inactive).
Turning to `CCOC(=O)c1ccc(NC(=S)NCc2cccnc2)cc1`, the inhibition is -9.64% (inactive).
To `CCCCOC(=O)c1ccc(NC(C)=O)cc1` belongs 58.3% (inactive); to `CCCCOC(=O)c1ccc(NC(=O)c2c(OC)cccc2OC)cc1`, -7.36% (inactive).
To `CCN(CC)CCNC(=O)c1ccc(NC(C)=O)cc1` belongs -2.03% (inactive) and 6.46% (inactive); to `CCOC(=O)c1ccc(NC(=O)C(=O)NCCc2ccc(OC)cc2)cc1`, 2.35% (inactive); to `CCCCNc1ccc(C(=O)OCCN(C)C)cc1`, 5.64% (inactive).
As for `CCCCOC(=O)c1ccc(NC(=O)C(=O)NCc2ccco2)cc1`, the inhibition was 5.24% (inactive).
Consider `CCOc1cc(CNc2ccc(N(C)C)cc2)cc(Br)c1OCC(=O)NC(C)(C)C`, for which the inhibition is 13.9% (inactive).
As for `O=C(Cn1nnc2ccccc21)OCc1ccccc1`, the figure is 3.11% (inactive).
As for `CC(C(=O)Nc1ccc(C(=O)O)cc1)N1C(=O)c2ccccc2C1=O` (stereo not drawn), the figure is 2.02% (inactive); as for `CC1C(=O)NN=C1C(=O)N/N=C/c1ccco1` (stereo not drawn), 4.15% (inactive).
To `N/C(CN1CCCC1=O)=N\OC(=O)c1ccccc1Cl` belongs -4.21% (inactive).
Take `CC(C)(C)C(=O)Nc1ccc(N=Nc2ccccc2)cc1`: the inhibition was 1.74% (inactive).
Consider `COc1ccc(C2=NOC(C)(c3nnc(-c4ccncc4)o3)C2)cc1` (stereo not drawn), for which the inhibition is 3.27% (inactive).
To `O=C(c1csc2c1CCCC2)N1CCCCC1` belongs -7.91% (inactive); to `Cc1ccc2c(c1)NC(=O)C(CC(=O)NCCCN1CCc3ccccc3C1)O2` (stereo not drawn), -7.1% (inactive).
Regarding `Cc1cc(=O)oc2cc(OC(=O)c3ccccc3)ccc12`, the inhibition is 70% (inactive).
To `COCCOC(=O)c1c(C)oc2ccc(OCc3ccccc3)cc12` belongs 0.54% (inactive); to `COCCOC(=O)c1c(C)oc2ccc(OS(C)(=O)=O)cc12`, 10.4% (inactive); to `COCCOC(=O)c1c(C)oc2ccc(OC(=O)c3c(OC)cccc3OC)cc12`, 9.56% (inactive).
To `CC(=O)Oc1ccc2c(C)cc(=O)oc2c1` belongs 74.8% (inactive).
As for `COCCOC(=O)c1c(C)oc2ccc(OC(=O)N(C)C)cc12`, the figure is -0.97% (inactive).
As to `COc1ccccc1N(CC(=O)NCc1ccccc1)C(=O)CCC(=O)Nc1cc(C)ccn1`, the inhibition is -0.58% (inactive).
To `Clc1cccc(-c2nnc(-c3ccccc3)o2)c1` belongs 10.9% (inactive).
As for `N#CCC(=O)Nc1ccc(C(=O)NCc2ccccn2)cc1`, the figure is -2.46% (inactive).
To `CCC(=O)c1cc(F)c(N2CCN(S(=O)(=O)c3ccc(C)cc3)CC2)cc1C` belongs 4.53% (inactive); to `O=C(CN1C(=O)CCSc2ccccc21)N1CCC2(CC1)OCCO2`, -1.04% (inactive).
